# Shown is part of a subset that was picked to be rich in the strongest signals.
# B1: GS13971A-bth-447-22-447 (Bacteroides thetaiotaomicron) (protein)
# chain: EDVDNERSKGMFSASQSGFSTIEVYDLGPLNKIDLSIAKAGLEDTGGTVTFSVEQSLLDSLNNADGTSYQLLPPECYTIENATYSVSPGGDRRVTGGSLVYDPHKIYNLCGFDELKYVLPLRVSSTGTPMNSDRTATLYGFIVKEAIVRLASTGGDFVVEGGTTTSPMNLDTEISFENEWDLTTSFATKGADYVDNYNSANSTYYIPLPSDFYTLPDVTIAKGKTTGGSAISLLGETLPPGNYLLPVSLGGLSGQGDASINIDKETVANYFVIKQGGPINRDHWTVTANTEEKTGEVSAAYPHNGQTISLIDGEINTFWHSKWQGGEVAPPYEIILDMGKENSVSQLGLIARQNALTSMNLEIYAGDDGETWNLIGKYFFDGSIKTEQMVPVKACDARWIRIYIPTLGSGSSVGHLAEIYVYGTDK
# What was measured:
# Test in all cases: glycan array binding signal (z-score within array); higher = stronger binding
# Details in all cases: glycan notation: IUPAC condensed, linker removed
# [1] = biological target: Gal(b1-4)GlcNAc(b1-3)[GlcNAc(b1-6)]Gal(b1-4)GlcNAc
# Summary of the method: (§1)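 Glycan array binding is given as a within-array Z-score, which can be read as non-binding when negative. The arrays, 3228 of them, came from the Consortium for Functional Glycomics database and were retained only where the protein sequence was available. Z-scores were averaged across arrays of the same protein sequence at different concentrations or buffers and across linkers.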
# [2] = biological target: Gal(b1-4)GlcNAc(b1-6)[Gal(b1-4)GlcNAc(b1-3)]GalNAc
# Summary of the method: as §1
# [3] = biological target: Gal3S(b1-4)[Fuc(a1-3)]GlcNAc6S
# Summary of the method: as §1
# [4] = biological target: Gal6P(b1-4)GlcNAc
# Summary of the method: as §1
# [5] = biological target: GalNAc(b1-3)Gal(a1-6)Gal(b1-4)Glc
# Summary of the method: as §1
# [6] = biological target: GalNAc(b1-4)GlcNAc
# Summary of the method: as §1
# [7] = biological target: GalNAc(b1-4)GlcNAc(b1-2)Man(a1-3)[GalNAc(b1-4)GlcNAc(b1-2)Man(a1-6)]Man(b1-4)GlcNAc(b1-4)GlcNAc
# Summary of the method: as §1
# [8] = biological target: GalNAc4S6S(b1-4)GlcNAc
# Summary of the method: as §1
# [9] = biological target: Glc(a1-6)Glc(a1-6)Glc(a1-6)Glc
# Summary of the method: as §1
# [10] = biological target: GlcA(b1-3)GlcNAc
# Summary of the method: as §1
# [11] = biological target: GlcNAc(b1-3)Gal(b1-4)GlcNAc(b1-2)Man(a1-3)[GlcNAc(b1-3)Gal(b1-4)GlcNAc(b1-2)Man(a1-6)]Man(b1-4)GlcNAc(b1-4)GlcNAc
# Summary of the method: as §1
# [12] = biological target: GlcNAc(b1-3)Gal(b1-4)GlcNAc(b1-3)Gal(b1-4)GlcNAc(b1-3)Gal(b1-4)GlcNAc(b1-2)[GlcNAc(b1-3)Gal(b1-4)GlcNAc(b1-3)Gal(b1-4)GlcNAc(b1-3)Gal(b1-4)GlcNAc(b1-6)]Man(a1-6)[GlcNAc(b1-3)Gal(b1-4)GlcNAc(b1-3)Gal(b1-4)GlcNAc(b1-3)Gal(b1-4)GlcNAc(b1-2)Man(a1-3)]Man(b1-4)GlcNAc(b1-4)[Fuc(a1-6)]GlcNAc
# Summary of the method: as §1
# [13] = biological target: GlcNAc(b1-6)Gal(b1-4)GlcNAc
# Summary of the method: as §1
# [14] = biological target: Man(a1-3)[Man(a1-6)]Man(b1-4)GlcNAc(b1-4)GlcNAc
# Summary of the method: as §1
# [15] = biological target: Man(a1-3)[Man(a1-6)]Man(b1-4)GlcNAc(b1-4)[Fuc(a1-6)]GlcNAc
# Summary of the method: as §1
# [16] = biological target: MurNAc(b1-4)GlcNAc
# Summary of the method: as §1
# [17] = biological target: Neu5Ac(a2-3)Gal(b1-3)GalNAc
# Summary of the method: as §1
# [18] = biological target: Neu5Ac(a2-3)Gal(b1-3)GlcNAc(b1-2)Man(a1-3)[Neu5Ac(a2-3)Gal(b1-3)GlcNAc(b1-2)Man(a1-6)]Man(b1-4)GlcNAc(b1-4)GlcNAc
# Summary of the method: as §1
# [19] = biological target: Neu5Ac(a2-3)Gal(b1-4)GlcNAc(b1-2)[Neu5Ac(a2-3)Gal(b1-4)GlcNAc(b1-6)]Man(a1-6)[Neu5Ac(a2-3)Gal(b1-4)GlcNAc(b1-2)Man(a1-3)]Man(b1-4)GlcNAc(b1-4)GlcNAc
# Summary of the method: as §1
# [20] = biological target: Neu5Ac(a2-3)Gal(b1-4)GlcNAc(b1-3)Gal(b1-4)GlcNAc
# Summary of the method: as §1
# [21] = biological target: Neu5Ac(a2-3)Gal(b1-4)GlcNAc(b1-3)Gal(b1-4)GlcNAc(b1-3)Gal(b1-4)GlcNAc(b1-2)Man(a1-3)[Neu5Ac(a2-3)Gal(b1-4)GlcNAc(b1-3)Gal(b1-4)GlcNAc(b1-3)Gal(b1-4)GlcNAc(b1-2)Man(a1-6)]GalNAc
# Summary of the method: as §1
# [22] = biological target: Neu5Ac(a2-6)Gal(b1-4)GlcNAc(b1-2)Man(a1-3)[GlcNAc(b1-4)][Neu5Ac(a2-6)Gal(b1-4)GlcNAc(b1-2)Man(a1-6)]Man(b1-4)GlcNAc(b1-4)GlcNAc
# Summary of the method: as §1
# [23] = biological target: Neu5Ac(a2-6)Gal(b1-4)GlcNAc(b1-2)[Neu5Ac(a2-6)Gal(b1-4)GlcNAc(b1-4)]Man(a1-3)[GlcNAc(b1-4)][Neu5Ac(a2-6)Gal(b1-4)GlcNAc(b1-4)Man(a1-6)]Man(b1-4)GlcNAc(b1-4)GlcNAc
# Summary of the method: as §1
# [24] = biological target: Neu5Ac(a2-6)Gal(b1-4)GlcNAc6S
# Summary of the method: as §1
# [25] = biological target: Neu5Ac(a2-8)Neu5Ac(a2-8)Neu5Ac(a2-3)Gal(b1-4)Glc
# Summary of the method: as §1
binder,measurement,setting,value
B1,glycan array binding signal (z-score),[1],0.129
same,glycan array binding signal (z-score),[2],-0.463
same,glycan array binding signal (z-score),[3],0.338
same,glycan array binding signal (z-score),[4],-0.674
same,glycan array binding signal (z-score),[5],-0.007
same,glycan array binding signal (z-score),[6],2.92
same,glycan array binding signal (z-score),[7],5.75
same,glycan array binding signal (z-score),[8],-0.217
same,glycan array binding signal (z-score),[9],0.028
same,glycan array binding signal (z-score),[10],-0.782
same,glycan array binding signal (z-score),[11],-0.725
same,glycan array binding signal (z-score),[12],2.94
same,glycan array binding signal (z-score),[13],2.1
same,glycan array binding signal (z-score),[14],0.252
same,glycan array binding signal (z-score),[15],-0.859
same,glycan array binding signal (z-score),[16],-0.36
same,glycan array binding signal (z-score),[17],0.032
same,glycan array binding signal (z-score),[18],-0.673
same,glycan array binding signal (z-score),[19],1.47
same,glycan array binding signal (z-score),[20],1.45
same,glycan array binding signal (z-score),[21],2.81
same,glycan array binding signal (z-score),[22],0.18
same,glycan array binding signal (z-score),[23],-1.25
same,glycan array binding signal (z-score),[24],-1.24
same,glycan array binding signal (z-score),[25],1.11
